Screening results as filed in PubChem.
4-MU autofl = 4-MU region autofluorescence; compound autofluorescence, 340/450 nm, 4-MU equivalents; hits give high values; max dye-equivalent concentration, M; hit rate 11% among 59,000; AID 589; in the data active = max dye-equivalent concentration above about 10 nM; inconclusive = mostly about 1.1 nM to 9.6 nM
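Compounds in 100 mM Tris, pH 8.0, incubated 15 min at room temperature, then fluorescence read at 340 nm excitation/450 nm emission. Signal converted to 4-MU dye-equivalent concentration using an on-plate six-point 4-MU standard curve.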
A350 fluor = compounds fluorescent in Alexa 350 spectral region; Compound autofluorescence, 340/450 nm, Alexa 350 dye-equivalents; hits give high values; max dye-equivalent concentration, M; hit rate 11% among 59,000; AID 590; in the data active = max dye-equivalent concentration above about 10 nM; inconclusive = mostly about 1.1 nM to 9.6 nM
HADH2 inh = HADH2 (human) dehydrogenase inhibition; recombinant HADH2, NADH fluorescence, beta-hydroxybutyryl-CoA; hit rate 3.4% among 73,000; AID 886; Potency, µM (doses to about 57.1 µM), actives largely listed as inhibitors; also: nearly all actives have a fitted effect of over 60% in size
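E. coli-expressed His-tagged HADH2 tested at 20 nM in alkaline Tris buffer (pH 9.0); oxidation of 90 uM beta-hydroxybutyryl-CoA with 1 mM NAD+ tracked fluorimetrically for 4 min.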
GBA mod = modulators of human glucocerebrosidase; P04062; purified enzyme, resorufin glucoside fluorescence (screen aimed at inhibitors), 20 min; Potency, µM; hit rate 1.1% among 48,000; AID 360; in the data active = potency below about 15 µM; inconclusive = mostly about 16 µM to 33 µM;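 also: the screen sought inhibitors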
Target sequence (P04062 whole entry, looked up): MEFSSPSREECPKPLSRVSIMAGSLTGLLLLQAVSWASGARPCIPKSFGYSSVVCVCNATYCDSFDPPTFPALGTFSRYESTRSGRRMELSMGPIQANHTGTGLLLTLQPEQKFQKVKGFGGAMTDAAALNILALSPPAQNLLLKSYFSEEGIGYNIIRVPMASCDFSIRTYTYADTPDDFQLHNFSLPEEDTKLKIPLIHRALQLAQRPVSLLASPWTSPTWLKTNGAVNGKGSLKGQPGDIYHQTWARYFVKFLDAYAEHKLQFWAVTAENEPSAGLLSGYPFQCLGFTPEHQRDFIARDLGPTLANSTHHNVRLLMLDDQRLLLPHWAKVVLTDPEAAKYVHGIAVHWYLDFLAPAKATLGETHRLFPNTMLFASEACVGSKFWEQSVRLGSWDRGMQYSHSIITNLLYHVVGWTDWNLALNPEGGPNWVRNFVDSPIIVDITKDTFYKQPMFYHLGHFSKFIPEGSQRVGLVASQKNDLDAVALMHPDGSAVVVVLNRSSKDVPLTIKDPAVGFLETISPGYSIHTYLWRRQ
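Normal human glucocerebrosidase (0.2 nM final) was assayed with resorufin β-D-glucopyranoside (30 uM final) in 50mM citric acid/KH2PO4, 10mM sodium taurocholate, 0.01% tween-20, pH 5.9. Compounds were titrated; fluorescence (Ex 548, Em 600) read after 20 min at RT.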
AID923 = qHTS Assay for Allosteric/Competitive Inhibitors of Caspase-1: Spectroscopic Profiling in AFC Spectral Region; compound fluorescence, AFC spectral region (405/520 nm); Potency, µM (top dose mostly 57.5 µM), most hits filed as activators; hit rate 1.1% among 75,000
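Baseline compound fluorescence (AFC region, 405 nm ex/520 nm em) taken from the intercept of kinetic reads with 50 nM caspase-1 and 5 uM Ac-WEHD-AFC; normalized to an on-plate AFC standard curve; compounds titrated up to 57 uM.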
HSD17B inh = blocks hydroxysteroid 17-beta dehydrogenase activity; recombinant HSD17B10, NADH fluorescence kinetic; Potency, µM (doses to about 57.1 µM), most hits filed as inhibitors; hit rate 7.6% among 75,000; AID 893;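 also: the protocol describes HADH2 (HSD17B10) and not the HSD17B4 of the title; nearly all actives have a fitted effect of over 70% in size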
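20 nM HADH2, pH 9.0 Tris/Tween; cpd preinc 15 min RT; start w/ 1 mM NAD+ + 90 uM b-hydroxybutyryl-CoA; kinetic fluor ex360/em450 q30s x 4 min; delta last-first.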
Each line names hits and unclear results; the compound was inactive in the other large screens; ! = a repeat was not active. An excerpt weighted towards active compounds, which were near 13% of everything screened. Unless noted, calls follow the shape of the dose curve; as a rule, active = well fitted curve in the direction sought with a large enough effect; inconclusive = small, poorly fitted or top-dose-only effect, or another doubt; inactive = no such curve, though single readings can be large; an effect the other way counts as inactive or inconclusive.

COc1cc2[nH]c(=O)n(CCCCCC(=O)N3CCN(c4ccccn4)CC3)c(=O)c2cc1OC	none
COc1ccc(N(Cc2cc3cc(OC)ccc3[nH]c2=O)C(=O)c2cccnc2)cc1	4-MU autofl 2.74e-07M, A350 fluor 3.59e-07M, HADH2 inh inconclusive, HSD17B inh inconclusive
COc1ccc2[nH]cc(CCNc3ncnc4ccc(-c5cccc(C#N)c5)cc34)c2c1	none (no result: GBA mod)
CC(C)N(Cc1ccccc1)S(=O)(=O)c1n[nH]c(C(C)(C)C)n1	A350 fluor inconclusive (no result: GBA mod)
CCOc1ccc2c(c1)n([O-])c1c([n+]2=O)CCCC1	4-MU autofl 6e-08M, A350 fluor 6.9e-08M (no result: HADH2 inh, GBA mod, AID923, HSD17B inh)
COc1ccc2[nH]c(=O)c(CN(C(=O)COc3ccccc3)C(C)C)cc2c1	4-MU autofl 1.95e-07M, A350 fluor 2.52e-07M, HSD17B inh 31.6µM
O=C(c1ccccc1)c1ccc2n1CC[C@H]2C(=O)O	4-MU autofl 1.8e-08M!, A350 fluor 3.2e-08M! (no result: GBA mod)
O=[N+]([O-])c1ccc(C2=Nn3c(nnc3-c3ccc(Cl)cc3)SC2)o1	none (no result: GBA mod)
C[N+](C)(C)CCC(=O)c1cccc2ccccc12	HADH2 inh 0.79µM (no result: GBA mod)
CCc1nnc(NC(=O)c2ccc(S(=O)(=O)N(CC)Cc3ccccc3)cc2)o1	GBA mod 14
CCc1nnc(NC(=O)CSc2nnc(CNc3ccc(Cl)cc3)o2)s1	4-MU autofl 1.7e-08M, A350 fluor 2.1e-08M, GBA mod 15
COCCCNC(=O)CCCn1c(=O)[nH]c2ccccc2c1=O	4-MU autofl inconclusive, A350 fluor inconclusive, HSD17B inh inconclusive
CC1(C)O[C@H]2[C@@H](c3[nH]nc4c(=O)[nH]c(=O)[nH]c34)OC[C@H]2O1	none (no result: GBA mod)
Cc1nc2c(sc3nc4c(cc32)COC(C)(C)C4)c(=O)n1CC(=O)NCc1ccco1	4-MU autofl inconclusive, A350 fluor inconclusive
CCOC(=O)c1ccc(N2CC(O)=C(c3nc4ccccc4c(=O)[nH]3)C2=N)cc1	4-MU autofl 4.6e-08M, A350 fluor 6.5e-08M (no result: HADH2 inh, GBA mod, AID923, HSD17B inh)
COc1ccc(N(CC(=O)Nc2cccc(C)c2)S(=O)(=O)c2c(C)n[nH]c2C)cc1	none
CCOc1cc2[nH]c(=O)n(CC3CCC(C(=O)NCCC(C)C)CC3)c(=O)c2cc1OCC (centres undefined)	none
CCC1=C2CC[C@H]3C(=O)N(CC)C(=O)[C@H]3[C@H]2[C@@]2(Cc3ccccc3)C(=O)N(CC3CC3)C(=O)N2C1=O	none (no result: 4-MU autofl, A350 fluor, HADH2 inh, GBA mod)
CC1OC(Nc2cccc3ccccc23)C(O)C(O)C1O (centres undefined)	HADH2 inh 25µM, HSD17B inh 32µM (no result: 4-MU autofl, A350 fluor, GBA mod)
CCCCn1cnc2c(c(CC#N)nn2-c2ccccc2)c1=N	none (no result: GBA mod)
COc1cccc(OC)c1C(=O)NC1C(=O)N2C1SC(C)(C)C2C(=O)O (centres undefined)	none (no result: 4-MU autofl, A350 fluor, HADH2 inh, GBA mod)
COC1(OC)N=C(N)C2(C#N)C(c3cccc(Oc4ccccc4)c3)C12C#N (centres undefined)	4-MU autofl 6.93e-08M, A350 fluor 6.7e-08M
COC(=O)CC1Oc2cc3oc4c5ccccc5oc(=O)c4c3cc2O1 (centres undefined)	HSD17B inh 25µM (no result: 4-MU autofl, A350 fluor, HADH2 inh, GBA mod)
O=c1oc2ccccc2n1CSC1=NCCS1	none
CCc1nnc(NC(=O)CSc2nc3ccccc3s2)s1	HADH2 inh inconclusive, GBA mod inconclusive, HSD17B inh 32µM
Cc1ccc2c(c1C)NC(C)CC2C (centres undefined)	4-MU autofl inconclusive, A350 fluor inconclusive, HADH2 inh inconclusive, HSD17B inh inconclusive
COc1ccccc1-c1cc(=O)c2cccc(OC)c2o1	HSD17B inh 25µM (no result: 4-MU autofl, A350 fluor, HADH2 inh, GBA mod)
COc1ccc(Cn2c(=O)[nH]c3cc(C(=O)NCCCN4CCCC4=O)ccc3c2=O)cc1	4-MU autofl inconclusive, A350 fluor inconclusive, HSD17B inh inconclusive
COc1ccc(OC)c(-c2cc(C(=O)Nc3cc(C)n(Cc4ccc(Cl)cc4)n3)no2)c1	4-MU autofl 1.01e-07M, A350 fluor 9.09e-08M, HADH2 inh inconclusive, HSD17B inh 31.6µM
CCc1ccc2nc(NC(=O)c3ccc4c(=O)[nH]c(CN5CCOCC5)nc4c3)sc2c1	4-MU autofl 2.52e-08M, A350 fluor 2.54e-08M, HSD17B inh inconclusive
COc1ccc(N(CC(=O)Nc2ccc(C)c(C)c2)S(=O)(=O)c2c(C)n[nH]c2C)cc1	GBA mod 15.2
COc1cc2[nH]c(=O)n(CCCC(=O)NCCc3ccccc3)c(=O)c2cc1OC	HSD17B inh 25.1µM
COc1ccc(-n2c(Cc3cccn3C)nnc2SCC(=O)Nc2ccc(C(C)=O)cc2)cc1	none (no result: 4-MU autofl, A350 fluor, GBA mod)
O=C(Nc1cccc(F)c1)N1CC2(CCN(C(=O)c3cc(C(F)(F)F)cc(C(F)(F)F)c3)CC2)C1	none (no result: GBA mod)
CCc1ccc(NS(=O)(=O)c2ccc3[nH]cc(C(=O)N4CCCCC4)c(=O)c3c2)cc1	4-MU autofl inconclusive, A350 fluor inconclusive, HSD17B inh 16µM
